Test results: PubChem BioAssay (EPA / NIEHS)
The source made the active and inactive calls. Rule for the calls: active = hit-call score of the fitted dose curve at least 0.9, where 1 is the maximum; inactive = score below 0.9.

system: TTR (gene 7276); assay: CCTE_GLTED_hTTR_0.5uM: CCTE's human Transthyretin (hTTR) Inhibition Assay, with 0.5uM TTR, Great Lakes Toxicology and Ecology Division (GLTED) Lab (AID 2284320)
Procedure: CCTE_GLTED_hTTR is a cell-free, single-readout assay designed to test the chemicals' ability to displace T4 from the human transthyretin (TTR) protein. TTR (at 0.125uM or 0.5uM) is incubated in presence of test chemical for 2 hours during which disrupting chemicals displace ANSA from the TTR protein. Results read fluorescence at 380 excitation and 475 emission.CCTE_GLTED_hTTR_0.5uM is the assay component measured from the CCTE_GLTED_hTTR assay. It is designed to make measurements of fluorescent polarization, using a form of binding reporter, as detected with Fluorescence signals by Fluorescence technology.Data from the assay component CCTE_GLTED_hTTR_0.5uM was analyzed at the assay endpoint CCTE_GLTED_hTTR_0.5uM in the positive analysis fitting direction relative to DMSO as the negative control and baseline of activity. Using a type of binding reporter, loss-of-signal activity can be used to understand a chemical's ability to displace T4 from transthyretin. To generalize the intended target to other relatable targets, this assay endpoint is annotated to the 'transporter' intended target family, where the subfamily is 'hormone carrier protein'.

Structure (SMILES)	AC50	outcome
N=C(N)C(F)(F)C(F)(F)C(F)(F)C(F)(F)C(F)(F)C(F)(F)C(F)(F)F	4.85 µM (active)	
FC(F)(F)C(F)(F)C(F)(F)C(F)(F)C(F)(F)CCI	18.6 µM (active)	
C=CC(=O)OCC(F)(F)C(F)(F)C(F)(F)C(F)(F)COC(=O)C=C	0.886 µM (active)	
OCC(F)(F)C(F)(F)C(F)(F)C(F)(F)C(F)(F)C(F)F	33.2 µM (active)	
O=S(=O)(O)C(F)(F)C(F)(F)C(F)(F)C(F)(F)C(F)(F)C(F)(F)C(F)(F)F	0.0773 µM (active)	
O=C(O)C(F)(F)C(F)(F)C(F)(F)C(F)(F)C(F)(F)C(F)(F)C(F)(F)C(F)(F)C(F)(F)C(F)(F)C(F)(F)C(F)(F)F	11.6 µM (active)	
O=C(O)C(F)(F)C(F)(F)C(F)(F)C(F)(F)C(F)(F)C(F)(F)C(F)(F)C(F)(F)C(F)(F)C(F)F	1.03 µM (active)	
CC(C)(C)C(=O)CC(=O)C(F)(F)C(F)(F)C(F)(F)F		inactive
OCC(F)(F)C(F)(F)C(F)(F)C(F)(F)C(F)(F)C(F)(F)F	36.8 µM (active)	
O=C(O)C(F)(F)C(F)(F)OC(F)(F)F	31.7 µM (active)	
O=C(O)C(F)(F)C(F)(F)C(F)(F)F	31.9 µM (active)	
O=C(CC(=O)C(F)(F)C(F)(F)F)C(F)(F)F	3 µM (active)	
FC(F)(F)C(F)(F)C(F)(F)C(F)(F)CCI	75 µM (active)	
O=C(O)C(F)(F)C(F)(F)C(F)F	14.9 µM (active)	
O=C(O)C(F)(F)C(F)(F)C(F)(F)C(F)(F)F	10.2 µM (active)	
O=C(O)C(F)(F)C(F)(F)C(F)(F)C(F)(F)C(F)(F)C(F)(F)C(F)(F)C(F)(F)C(F)(F)C(F)(F)C(F)(F)C(F)(F)C(F)(F)F	10.3 µM (active)	
COC(=O)CCC(F)(F)C(F)(F)C(F)(F)C(F)(F)F	53.4 µM (active)	
FC(F)(I)C(F)(F)C(F)(F)C(F)(F)I	3.74 µM (active)	
O=C(O)C(F)(F)C(F)(F)C(F)(F)C(F)(F)C(F)(F)C(F)(F)C(F)(F)C(F)(F)Cl	0.252 µM (active)	
O=C(Cl)C(F)(F)C(F)(F)C(F)(F)C(F)(F)C(F)(F)C(F)(F)C(F)(F)C(F)(F)F	0.491 µM (active)	
